DT40 TDP1 no CPT = qHTS for Inhibitors of human tyrosyl-DNA phosphodiesterase 1 (TDP1): qHTS in cells in absence of CPT; DT40 Tdp1-/- hTDP1 cells, no CPT, ATP luminescence, 48 h; Potency, µM (series often up to 46.2 µM), actives largely listed as inhibitors; hit rate 15% among 420,000; further: nearly all actives have a fitted effect of over 55% in size
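Camptothecin absent (DMSO only). Human TDP1-complemented DT40 knockout cells, 400 cells/well, 37 °C for minimum 48 hr; ATP measured via CellTiter-Glo, 30 min dark incubation, luminescence.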
MCF10A rerep = DNA re-replication induction in MCF 10a cells. hit rate 2.9% among 350,000. Potency, µM (top dose mostly 46.1 µM), usual class: activators. MCF 10A DNA re-replication, Hoechst nuclear intensity, 48 h; further: nearly all actives have a fitted effect of over 50% in size
IL-1B inflam inh = inflammasome signaling inhibition, IL-1 beta readout; activity change, % at 57.5 µM; hit rate 4.7% among 360,000; THP-1 LPS/ATP IL-1B secretion, AlphaLISA, 16 h; active compounds read low; in the data active means activity change below about -50%; inconclusive means mostly about -30% to -49%
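Secreted IL-1B measured by AlphaLISA bead assay after 16 h compound exposure of THP-1 cells; compounds (final up to 57.5 uM) added 1 h before LPS (250 ng/mL) and ATP (1.25 mM) stimulation; lower signal means less secretion.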
TDP1 cell CPT = growth inhibition of DT40 Tdp1-/-;hTDP1 cells with camptothecin (screen for TDP1 inhibitors); chicken DT40 Tdp1-/-;hTDP1 cells + 20 nM CPT, ATP luminescence, 48 h; Potency, µM (highest dose often 46.2 µM), actives largely listed as inhibitors; hit rate 12% among 420,000; further: nearly all actives have a fitted effect of over 55% in size
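Chicken DT40 Tdp1-/- cells stably complemented with human TDP1 were seeded at 400 cells/well in medium containing 20 nM camptothecin, exposed to pin-transferred compounds, and grown at 37 °C for at least 48 hr. Viability was read as ATP luminescence.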
SW480 rerep = inducers of DNA re-replication in SW480 colon cancer cells; SW480 DNA re-replication, Hoechst DNA content imaging, 48 h; Potency, µM (doses to about 46.1 µM), hits mostly activators; hit rate 1.8% among 340,000; further: nearly all actives have a fitted effect of over 55% in size
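Cells (250 per well) received 23 nL compound or DMSO by pin tool and were kept 48 hr at 37 C, 5% CO2. Nuclei were then stained with Hoechst for 40 min and scanned for DNA content.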
BCR signal inh = chronic active BCR signaling inhibition; ABC-DLBCL IkBa-CBG/CBR reporter, luminescence ratio, 4 h; Potency, µM (series often up to 46.1 µM), usual class: inhibitors; hit rate 0.05% among 340,000; AID 493014; active means well fitted inhibition curve with a large enough effect in the signal ratio, with a control signal flat, not every such curve was filed as active; inconclusive means small, poorly fitted or top-dose-only effect, or effect the other way, or a change in a side signal; the % refers to the signal ratio
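TMD8 human ABC-DLBCL cells with doxycycline-inducible IκBα–green luciferase fusion and unfused red luciferase, in 0.5% FBS medium; compounds up to 46 uM, 4 h at 37C. Green/red luminescence ratio, filter-overlap corrected, fitted to concentration-response curves.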
Large screens that a line does not name were inactive. Only some compounds are listed: those with a hit (about 19% of all), similar ones and a draw of the others. Unless noted, the call rests on the fitted dose curve; in most records, active means well fitted curve in the direction sought with a large enough effect; inconclusive means small, poorly fitted or top-dose-only effect, or another doubt; inactive means no such curve, though single readings can be large; an effect the other way counts as inactive or inconclusive.

CCCCCCCCCCCCCCCCCCN(CCCCCCCCCCCCCCCCCC)c1ccc(/C=C/c2ccnc3ccccc23)cc1	none (no result: MCF10A rerep, IL-1B inflam inh, SW480 rerep, BCR signal inh)
CCNC(=O)NC(=O)C(C)Sc1nc2ccccc2n1CC(C)C (configuration not stated)	DT40 TDP1 no CPT 16µM, TDP1 cell CPT 18µM
O=c1oc2ccccc2c(Nc2ccc3ccccc3c2)c1[N+](=O)[O-]	DT40 TDP1 no CPT inconclusive, MCF10A rerep inconclusive, TDP1 cell CPT 15µM
CCC(c1nnnn1-c1ccc2c(c1)OCCO2)N1CCN(C(C)=O)CC1 (configuration not stated)	none (no result: MCF10A rerep, SW480 rerep, BCR signal inh)
CCCc1nc2cccnc2n1C1CCN(C(=O)CC2NC(=O)c3ccccc32)CC1 (configuration not stated)	none (no result: MCF10A rerep, IL-1B inflam inh, SW480 rerep, BCR signal inh)
COc1ccc2c(c1OC)C(=O)OC2Nc1nc(-c2cccc([N+](=O)[O-])c2)cs1 (configuration not stated)	none
COCC1CCCN(Cc2cn(Cc3ccccc3)nc2-c2cc3ccccc3o2)C1 (configuration not stated)	DT40 TDP1 no CPT inconclusive, IL-1B inflam inh -76, TDP1 cell CPT 26µM, SW480 rerep inconclusive, BCR signal inh inconclusive
COc1ccc(CCNS(=O)(=O)c2ccc3c(c2)CC(C)N3C(=O)C2CCC2)cc1OC (configuration not stated)	DT40 TDP1 no CPT 13µM, TDP1 cell CPT inconclusive (no result: MCF10A rerep, IL-1B inflam inh, SW480 rerep, BCR signal inh)
CSc1ncc(Cl)c(C(=O)Nc2nc3ccc(F)cc3s2)n1	none (no result: MCF10A rerep, IL-1B inflam inh, SW480 rerep, BCR signal inh)
COc1cc(/C=C/C(=O)OCC(=O)NCc2ccco2)ccc1O	DT40 TDP1 no CPT 16µM, MCF10A rerep inconclusive, TDP1 cell CPT 21µM, BCR signal inh inconclusive
COc1cc(C(=O)OCC(=O)NC2CCCCCC2)ccc1OCC(C)C	DT40 TDP1 no CPT 3.26µM, TDP1 cell CPT inconclusive
Cc1ccc(-n2ncc3c2CCCC3NC(=O)c2ccoc2)cc1C (configuration not stated)	DT40 TDP1 no CPT inconclusive, TDP1 cell CPT inconclusive
O=C(CSc1nnc(NC(=O)C2CC(=O)N(c3ccc(F)cc3)C2)s1)NC1CCCC1 (configuration not stated)	none
CC(=O)n1cc([C@H]2C=C(C(=O)NCc3ccccc3)O[C@@H](OCc3ccc(CO)cc3)C2)c2ccccc21	DT40 TDP1 no CPT 3.26µM, MCF10A rerep 18.4µM, IL-1B inflam inh -53.3, TDP1 cell CPT 5.8µM
CC1Cc2cc(S(=O)(=O)NCCc3ccccc3)ccc2N1C(=O)C1CC1 (configuration not stated)	DT40 TDP1 no CPT 15µM, MCF10A rerep inconclusive, TDP1 cell CPT 15µM
CCc1cc(SC#N)cc(C)c1NC(=O)CCl	DT40 TDP1 no CPT 1.6µM, MCF10A rerep 16µM, IL-1B inflam inh -101, TDP1 cell CPT 1.5µM, SW480 rerep 23µM, BCR signal inh inconclusive
COc1cc(OC)c(C2=NOC(C(=O)NCc3cccnc3)C2)cc1Cl (configuration not stated)	DT40 TDP1 no CPT 15µM, TDP1 cell CPT inconclusive, SW480 rerep inconclusive
CCCOC(=O)c1ccc2c(c1)C(=O)N(c1ccccc1)C2=O	MCF10A rerep inconclusive, TDP1 cell CPT inconclusive, SW480 rerep 16.4µM
CSc1nnc(-c2sc3cc(Cl)ccc3c2Cl)n1C	DT40 TDP1 no CPT 26µM, MCF10A rerep inconclusive, TDP1 cell CPT inconclusive
O=C1c2ccccc2-c2nc3ccccc3nc21	DT40 TDP1 no CPT inconclusive, TDP1 cell CPT inconclusive, BCR signal inh inconclusive
COC(=O)N1CCc2c(sc(NC(=O)C3COc4ccccc4O3)c2C(N)=O)C1 (configuration not stated)	DT40 TDP1 no CPT 16.4µM, MCF10A rerep inconclusive, TDP1 cell CPT 14.6µM, BCR signal inh inconclusive
O=C(N=Nc1c(O)[nH]c2ccccc12)Nc1ccccc1	DT40 TDP1 no CPT inconclusive, TDP1 cell CPT 18µM (no result: BCR signal inh)
COc1ccc(CCNC(=O)c2ccc3c(c2)nc2n3CCOC2)cc1OC	none (no result: MCF10A rerep, IL-1B inflam inh, SW480 rerep, BCR signal inh)
CC(C)(C)[C@H]1COC(=O)[C@@H](Cc2ccc(F)cc2)CC/C=C/C[C@@H](CC(=O)N[C@H](CO)Cc2ccccc2)C(=O)N1	DT40 TDP1 no CPT 18µM, TDP1 cell CPT 8.2µM
Cc1cccc(NC(=O)c2cc(=O)[nH]c3ccccc23)c1	none
COc1ccc(S(=O)(=O)Nc2ccc(N3CCOCC3)cc2)cc1	none
O=C(Nc1cccnc1)c1cccc(S(=O)(=O)N2CCc3ccccc32)c1	DT40 TDP1 no CPT inconclusive, TDP1 cell CPT 25.9µM
COC(=O)c1cccc(NC(=S)Nc2cccc(Cl)c2C)c1	DT40 TDP1 no CPT inconclusive, TDP1 cell CPT inconclusive
Cc1ccc(S(=O)(=O)N(CC(=O)N2CCc3ccccc3C2)c2ccc(C)c(C)c2)cc1	DT40 TDP1 no CPT 18µM, TDP1 cell CPT 16µM (no result: MCF10A rerep, IL-1B inflam inh, SW480 rerep, BCR signal inh)
CCCC(=O)NCc1nc2cccnc2n1Cc1ccc(F)cc1	none (no result: MCF10A rerep, IL-1B inflam inh, SW480 rerep, BCR signal inh)
CCCN=C(N)NCCC[C@H](N)C(=O)O	none (no result: MCF10A rerep, IL-1B inflam inh, SW480 rerep, BCR signal inh)
CCOc1ccc(CCNC(=O)CSCC(=O)Nc2cccc(C)c2)cc1OCC	DT40 TDP1 no CPT inconclusive, TDP1 cell CPT inconclusive
COc1ccc(/C=C2/SC(=S)N(CCCC(=O)Nc3ccc(O)cc3)C2=O)cc1OC	DT40 TDP1 no CPT 14.6µM, TDP1 cell CPT inconclusive, SW480 rerep inconclusive
Cc1nc(NCc2ccc3c(c2)OCO3)c2nnn(Cc3ccccc3)c2n1	SW480 rerep inconclusive
CCN1CCN(S(=O)(=O)c2ccc(Cl)c(C(=O)NCCc3ccccc3)c2)CC1	SW480 rerep 15µM
O=C(O)C1CCCN1c1nc(-c2ccc(Cl)c(Cl)c2)cc(C(F)(F)F)n1 (configuration not stated)	DT40 TDP1 no CPT 20.6µM, MCF10A rerep inconclusive, TDP1 cell CPT 14.6µM, BCR signal inh inconclusive
COc1ccc(-c2coc3c(C(=O)Nc4cccnc4)cccc23)c(C)c1	DT40 TDP1 no CPT 8.2µM, TDP1 cell CPT 18µM (no result: MCF10A rerep, SW480 rerep, BCR signal inh)
O=C(O)c1ccc2c(c1)C1C=CCC1C(c1cc3c(cc1Br)OCO3)N2 (configuration not stated)	MCF10A rerep inconclusive
CCC(C)(C)n1nnnc1C(c1ccccc1)N1CCc2ccccc2C1 (configuration not stated)	DT40 TDP1 no CPT 23µM, TDP1 cell CPT inconclusive
